# Test results taken from PubChem BioAssay (NCATS).
# Inconclusive results are not listed. Some structures have more than one record in an assay (separate samples or runs), and their calls can disagree. Activity calls are given as the source filed them. Unless noted, calls follow the shape of the dose curve; as a rule, active = well fitted curve in the direction sought with a large enough effect; inconclusive = small, poorly fitted or top-dose-only effect, or another doubt; inactive = no such curve, though single readings can be large; an effect the other way counts as inactive or inconclusive.
# Tests used:
# [1] = target: Cytochrome P450 3A4 (Homo sapiens) (UniProt P08684); assay: Cytochrome P450 family 3 subfamily A member 4 (CYP3A4) small molecule antagonists: luciferase qHTS assay (AID 1645841; active = well fitted curve in the direction sought with a large enough effect in the repeat runs; an effect the other way counts as inactive or inconclusive; also: nearly all actives have a fitted effect of over 45% in size)
# In short: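 Luminescent CYP3A4 activity readout: compounds plus enzyme-substrate mix 10 min at room temperature, reaction started with NADPH regenerating system for 1 h, stopped with detection reagent, read after 20 min. Ketoconazole served as control.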
# [2] = Primary qHTS for small molecule stabilizers of the endoplasmic reticulum resident proteome: Secreted ER Calcium Modulated Protein (SERCaMP) assay (AID 1508630); also: % is scaled to controls: 0 for no effect and ±100 for the full control effect
# In short: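 GLuc-SERCaMP-expressing SH-SY5Y cells, pretreated 16 h with compound, are challenged with thapsigargin to empty ER calcium stores; after 4 h, coelenterazine is added directly to the medium and luminescence is imaged.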
# [3] = Primary qHTS for inhibitors of nuclear receptor binding SET domain protein 2 (NSD2) in an isogenic RCH-ACV NSD2 p.E1099K mutant (9B) (AID 1645876); also: nearly all actives have a fitted effect of over 70% in size; also: potency is read from the fitted curve at half-maximal effect
# [4] = Primary qHTS for inhibitors of nuclear receptor binding SET domain protein 2 (NSD2) in an RCH-ACV wild type WT cells (2C) (AID 1645877); also: nearly all actives have a fitted effect of over 70% in size; also: potency is read from the fitted curve at half-maximal effect
# [5] = target: Catechol O-methyltransferase (Homo sapiens) (UniProt P21964); assay: Confirmatory Screen for Target Class Profiling of Small Molecule Inhibitors of Methyltransferases (AID 1745852); conditions: MTase-Glo luminescence, SAH detection, recombinant enzyme; measured here: COMT max response; stronger effect = lower value; as to activity change, negative = inhibition: % is scaled to controls: 0 for no effect and ±100 for the full control effect
# [6] = target: Guanidinoacetate N-methyltransferase (Homo sapiens) (UniProt Q14353); assay: as above; conditions: MTase-Glo luminescence, SAH detection, recombinant enzyme; activity change, negative = inhibition: at 57.3 µM (top of the series) unless noted
# [7] = target: Nicotinamide N-methyltransferase (Homo sapiens) (UniProt P40261); assay: as above; conditions: MTase-Glo luminescence, SAH detection, recombinant enzyme; measured here: NNMT max response; stronger effect = lower value
# [8] = target: Phenylethanolamine N-methyltransferase (Homo sapiens) (UniProt P11086); assay: as above; conditions: MTase-Glo luminescence, SAH detection, recombinant enzyme; measured here: PNMT max response; stronger effect = lower value
# Sequence of Phenylethanolamine N-methyltransferase (Homo sapiens) (P11086 whole entry, looked up): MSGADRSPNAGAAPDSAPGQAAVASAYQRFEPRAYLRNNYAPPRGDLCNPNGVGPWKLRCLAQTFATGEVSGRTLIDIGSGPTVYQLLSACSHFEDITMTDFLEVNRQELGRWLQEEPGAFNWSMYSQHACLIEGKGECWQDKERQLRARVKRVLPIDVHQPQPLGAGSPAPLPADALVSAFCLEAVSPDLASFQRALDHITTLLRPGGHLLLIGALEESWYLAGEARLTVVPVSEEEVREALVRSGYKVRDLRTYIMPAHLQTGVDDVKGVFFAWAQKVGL
# Sequence of Cytochrome P450 3A4 (Homo sapiens) (P08684 whole entry, looked up): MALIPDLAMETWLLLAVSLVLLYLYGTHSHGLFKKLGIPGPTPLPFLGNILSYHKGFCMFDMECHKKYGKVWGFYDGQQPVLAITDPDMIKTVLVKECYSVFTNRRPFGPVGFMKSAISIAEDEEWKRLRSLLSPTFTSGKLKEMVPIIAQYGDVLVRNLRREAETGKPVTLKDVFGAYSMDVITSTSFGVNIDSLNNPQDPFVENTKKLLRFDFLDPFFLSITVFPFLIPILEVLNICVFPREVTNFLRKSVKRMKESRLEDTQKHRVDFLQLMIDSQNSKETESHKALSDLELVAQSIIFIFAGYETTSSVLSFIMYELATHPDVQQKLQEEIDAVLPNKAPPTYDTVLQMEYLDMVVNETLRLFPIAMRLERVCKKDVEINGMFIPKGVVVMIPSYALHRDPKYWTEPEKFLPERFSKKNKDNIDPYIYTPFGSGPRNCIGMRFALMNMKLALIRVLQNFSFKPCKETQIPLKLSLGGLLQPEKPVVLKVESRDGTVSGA
# Sequence of Nicotinamide N-methyltransferase (Homo sapiens) (P40261 whole entry, looked up): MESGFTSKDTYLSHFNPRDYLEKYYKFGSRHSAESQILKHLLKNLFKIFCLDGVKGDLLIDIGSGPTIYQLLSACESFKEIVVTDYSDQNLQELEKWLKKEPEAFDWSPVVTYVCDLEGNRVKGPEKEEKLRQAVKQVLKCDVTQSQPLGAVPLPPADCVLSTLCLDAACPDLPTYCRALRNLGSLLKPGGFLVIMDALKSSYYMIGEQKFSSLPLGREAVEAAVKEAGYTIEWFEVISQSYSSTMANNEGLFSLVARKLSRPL
# Sequence of Catechol O-methyltransferase (Homo sapiens) (P21964 whole entry, looked up): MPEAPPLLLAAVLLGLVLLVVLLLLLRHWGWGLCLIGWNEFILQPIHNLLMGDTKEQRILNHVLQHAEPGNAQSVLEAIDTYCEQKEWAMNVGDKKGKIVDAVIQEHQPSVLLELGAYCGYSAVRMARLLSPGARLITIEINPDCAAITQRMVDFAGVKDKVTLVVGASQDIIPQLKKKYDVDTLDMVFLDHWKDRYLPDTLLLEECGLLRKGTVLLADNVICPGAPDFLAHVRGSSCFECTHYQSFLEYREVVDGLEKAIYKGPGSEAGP
smiles,measurement,setting,value
CCN(CCCO)CCCOc1ccc2c(Nc3cc(CC(=O)Nc4cccc(F)c4)[nH]n3)ncnc2c1,Potency,[1],inactive
CCCS(=O)(=O)Nc1ccc(F)c(C(=O)c2c[nH]c3ncc(-c4ccc(Cl)cc4)cc23)c1F,Potency,[2],inactive
same,Potency,[3],18.4 µM (active) and inactive
same,Potency,[4],16.4 µM (active) and inactive
same,activity,[5],-8.94%
same,"activity change, negative = inhibition",[6],-0.0685%
same,activity,[7],-26%
same,activity,[8],-12.4%
CS(=O)(=O)Oc1ccc2c(NC(N)=O)c(C(=O)c3ccc(Cl)cc3Cl)oc2c1,Potency,[3],inactive
same,Potency,[4],inactive
